Active and inactive are the calls of the source.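 How the source made its calls: active means every separate test run called active, meaning the signal drops and a potency is fitted within twice the top valid dose; inconclusive means runs disagree, poor fit, or flat partial inhibition; inactive means all runs inactive, flat, opposite direction or too weak.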
Target: Mitogen-activated protein kinase 3 (Homo sapiens) (UniProt P27361)
Experiment: ERK1 kinase inhibitors, dose response, selectivity assay for Dyrk1A inhibitor NFAT project, biochemical, ADP-Glo luminescence, cherry pick, set 2 (AID 602295)
Conditions: 120 min; series mostly up to 10 µM

Mitogen-activated protein kinase 3 (Homo sapiens), sequence (P27361 whole entry, looked up): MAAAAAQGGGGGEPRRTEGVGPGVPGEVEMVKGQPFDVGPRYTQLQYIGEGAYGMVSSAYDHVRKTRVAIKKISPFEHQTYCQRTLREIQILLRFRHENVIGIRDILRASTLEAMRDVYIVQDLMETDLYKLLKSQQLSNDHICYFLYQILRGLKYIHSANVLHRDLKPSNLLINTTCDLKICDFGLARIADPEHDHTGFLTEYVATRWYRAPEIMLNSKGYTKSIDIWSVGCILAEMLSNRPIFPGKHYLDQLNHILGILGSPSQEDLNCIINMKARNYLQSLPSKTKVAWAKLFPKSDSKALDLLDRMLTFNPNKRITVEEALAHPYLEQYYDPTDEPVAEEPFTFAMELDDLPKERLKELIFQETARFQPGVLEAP

outcome, inactive:
Cc1csc(CN(C)c2ncnc3ccc(-c4ccc5c(c4)OCO5)cc23)n1
Brc1cc(Br)cc(CNc2nccc(-c3ccc4c(c3)OCO4)n2)c1
c1cncc(-c2nc(NCc3ccco3)c3ccccc3n2)c1
CN(Cc1cccs1)c1ncnc2ccc(-c3ccc4c(c3)OCO4)cc12
COc1ccc2c(c1)CCc1c-2n[nH]c1C(=O)O
c1coc(CCNc2ncnc3ccc(-c4ccc5c(c4)OCO5)cc23)c1
CCOC(=O)c1ccc(-c2ccc3ncnc(N(C)Cc4sccc4C)c3c2)o1
CCOC(=O)c1ccc2ncc(C(=O)OCC)c(Nc3ccc(N4CCOCC4)cc3)c2c1
Clc1ccc(CNc2cc(-c3ccc4c(c3)OCO4)ncn2)cc1
COc1cccc(-c2sc3ccccc3c2-c2ccc(OCCN3CCCC3)cc2)c1
c1cncc(CNc2cc(-c3ccc4c(c3)OCO4)ncn2)c1
Cc1occc1CNc1ncnc2ccc(-c3ccc4c(c3)OCO4)cc12
Clc1ccc(Nc2nccc(-c3ccc4c(c3)OCO4)n2)cc1
c1cncc(CNc2ccnc(-c3ccc4cn[nH]c4c3)n2)c1
c1cc(-c2ccc3c(c2)OCO3)nc(Nc2ccc3c(c2)OCO3)n1
Cc1noc(NS(=O)(=O)c2ccc(NC(=O)c3oc4ccc(F)cc4c3C)cc2)c1C
Cc1nc(CNc2ncnc3ccc(-c4ccc5c(c4)OCO5)cc23)cs1
N#Cc1c(C(F)(F)F)cc(-c2cccc(Cl)c2)[nH]c1=O
